Experimental data as given in PubChem BioAssay (NCI).
The panel holds about 83,000 compounds, 20% with a hit somewhere; the sample as a whole holds those more often.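 Method: cells in 96-well plates; compound added at one concentration; 48 h incubation; percent growth measured; values under 10 scored active.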 Values without a mark were called inactive. Calls of active or inactive are those of the source.

These compounds were tested on T-47D breast (assay: NCI-60 one-dose screen, 48 h (100 = growth as untreated, 0 = no growth, -100 = all killed)). Conditions: 10 µM.

Row | Compound | growth
1 | O=C(NO)c1ccc(-c2nc3ccc4[nH]ncc4c3c3c2CCCC3)cc1 | -8.47% (active)
2 | O=C(CNc1nc(-c2ccccc2)cs1)Nc1ccc(Cl)cc1 | -34.6% (active)
3 | COc1cc2c3c(n(CCCN4CCOCC4)c(=O)c2cc1OC)-c1nc2c(cc1C3=O)OCO2 | 14.5%
4 | Cc1ccc(/C=C/C(=O)c2ccc(NC(=O)CSc3nnc(-c4c[nH]c5ccccc45)n3-c3ccccc3)cc2)c(C)c1 | 36.9%
5 | O=C(CN1CCN(c2ncnc3c2cnn3-c2ccccc2)CC1)Nc1nncs1 | 27.9%
6 | CC(=O)Oc1ccccc1C(=O)Oc1ccc(C(=O)/C=C/c2ccncc2)cc1 | 54.9%
7 | O=C(NC(=S)N1CCN(c2ncnc3c2cnn3-c2ccccc2)CC1)c1ccc(Cl)cc1 | 57.2%
8 | C/C(=N\N=C\c1ccc(N(C)C)cc1)c1ccc2c(c1)Nc1ccccc1S2 | 44.6%
9 | COC(=O)C[C@](O)(CCCC(C)(C)O)C(=O)O[C@H]1C(OC)=C[C@@]23CCC(=O)N2CCc2cc4c(cc2[C@@H]13)OCO4 | 89.8%
10 | CN1CCN(Cc2ccc(NC(=O)c3cncc(C#Cc4cnc5ccc(N[C@H]6CCOC6)nn45)c3)cc2C(F)(F)F)CC1 | -64.7% (active)
11 | CCOc1ccc(/C=N/NC(=O)Cn2nc(Cc3ccc([N+](=O)[O-])cc3)c3onc(C)c3c2=O)cc1 | 8.58% (active)
12 | CN1CCN(c2ccc(C(=O)/C=C/c3ccc(OC(F)F)cc3)cc2)CC1 | 55%
13 | COc1ccc(C2N(c3ccc(Br)cc3)N=C(C(C)=O)N2[C@H]2[C@H](OC(C)=O)O[C@H](COC(C)=O)[C@@H](OC(C)=O)[C@@H]2OC(C)=O)cc1 (some centres undefined) | 52.8%
14 | CCOC(=O)C1=C(N)N(c2ccccc2)C2=C(C(=O)CC(C)(C)C2)C1c1ccc(Cl)cc1 (centres undefined) | 29.5%
15 | CCCn1c(=O)c2[nH]c(-c3ccc(OCc4nc5ccc(F)cc5[nH]4)cc3)nc2n(CCC)c1=O | -17.8% (active)
16 | Cc1ccc(/C(CSc2nnc(-c3c[nH]c4ccccc34)n2-c2ccccc2)=N/O)cc1 | -47.3% (active)
17 | CN1CCN(c2ccc(C(=O)/C=C/c3cc(C(F)(F)F)ccc3Cl)cc2)CC1 | -37.4% (active)
18 | COc1ccc(C(=O)Nc2sc3c(c2C#N)CCC(=O)C3)cc1C(F)(F)F | -51.2% (active)
19 | Cc1ccc(/C=C/C(=O)c2ccc(NC(=O)CSc3nnc(-c4c[nH]c5ccccc45)n3-c3ccccc3)cc2)cc1 | 54.2%

Row | Compound | growth
20 | COc1ccc(Nc2nc(N)n(Cc3cccc(Br)c3)n2)cc1 | 13.4%
21 | O=C1CCC(N2Cc3cc(NC(=O)COc4ccccc4)ccc3C2=O)C(=O)N1 (centres undefined) | 49.2%
22 | O=C(/C=C/Nc1ccccc1)c1ccc2c(c1)Nc1ccccc1S2 | 78.1%
23 | COc1cc2c(c(OC)c1OC)C(=O)CC(c1cccc(NC(=O)c3cccc(N)c3)c1)O2 (centres undefined) | 35.5%
24 | Cc1noc2c(Cc3ccc([N+](=O)[O-])cc3)nn(CC(=O)N/N=C/c3ccc(Br)cc3)c(=O)c12 | 62%
25 | COc1ccc(-c2nc(Nc3ccccc3S(N)(=O)=O)c3ccccc3n2)cc1 | 35.7%
26 | COc1cc(/C=C/C(=O)c2ccc(NC(=O)CSc3nnc(-c4c[nH]c5ccccc45)n3-c3ccccc3)cc2)cc(OC)c1OC | 69.6%
27 | O=C(CSc1nnc(-c2ccc3nc(-c4ccc(Cl)cc4)[nH]c3c2)o1)Nc1ccc(Br)cc1 | 53.7%
28 | Cc1ccn2c(C(=O)c3ccccc3)cc(-c3cc(-c4ccc(N(C)C)cc4)c(C#N)c(N)n3)c2c1 | 63.6%
29 | O=C1c2ccccc2C(=O)c2c1c(C(=O)c1ccc(Cl)cc1)n1c2ccc2c3ccccc3ccc21 | 104%
30 | Cn1c(O)c(N=Nc2nc(-c3cc4ccccc4oc3=O)cs2)c2cc(Br)ccc21 | 82.8%
31 | Cn1cc(-c2cc(N)n3nc(-c4c[nH]c5ccc(Br)cc45)cc3n2)c2cccnc21 | -75.7% (active)
32 | COc1ccc2c3nc4cc(C)c(C)cc4nc3n(CCN(C)C)c2c1 | -12.2% (active)
33 | O=C(CSc1nnc(-c2c[nH]c3ccccc23)n1-c1ccccc1)c1ccc(Br)cc1 | 22%
34 | OCc1[nH]nc2cc(Nc3ncc4ccc(Br)c(OC5CCC(O)CC5)c4n3)ccc12 (centres undefined) | 2.7% (active)
35 | Cc1cc(C)nc(NS(=O)(=O)c2ccc(N/C(N)=N/c3nccc(-c4ccccc4)n3)cc2)n1 | 25.1%
36 | N#Cc1c(NC(=O)c2ccc(C(O)(C(F)(F)F)C(F)(F)F)cc2)sc2c1CCC(=O)C2 | -60.5% (active)
37 | N#Cc1ccc(-c2nn(-c3ccc(C(=O)O)cc3)cc2CNc2cc(Cl)cc(C(F)(F)F)c2)cc1 | 8.34% (active)

These compounds were tested on BT-549 breast in the same assay as above. Conditions: 10 µM.

Row | Compound | growth
38 | O=C(NO)c1ccc(-c2nc3ccc4[nH]ncc4c3c3c2CCCC3)cc1 | -50.2% (active)
39 | O=C(CNc1nc(-c2ccccc2)cs1)Nc1ccc(Cl)cc1 | -54.5% (active)
40 | COc1cc2c3c(n(CCCN4CCOCC4)c(=O)c2cc1OC)-c1nc2c(cc1C3=O)OCO2 | 4.91% (active)
41 | Cc1ccc(/C=C/C(=O)c2ccc(NC(=O)CSc3nnc(-c4c[nH]c5ccccc45)n3-c3ccccc3)cc2)c(C)c1 | 52.8%
42 | O=C(CN1CCN(c2ncnc3c2cnn3-c2ccccc2)CC1)Nc1nncs1 | -85.9% (active)
43 | CC(=O)Oc1ccccc1C(=O)Oc1ccc(C(=O)/C=C/c2ccncc2)cc1 | 31%
44 | O=C(NC(=S)N1CCN(c2ncnc3c2cnn3-c2ccccc2)CC1)c1ccc(Cl)cc1 | 63.5%
45 | C/C(=N\N=C\c1ccc(N(C)C)cc1)c1ccc2c(c1)Nc1ccccc1S2 | 58.2%
46 | COC(=O)C[C@](O)(CCCC(C)(C)O)C(=O)O[C@H]1C(OC)=C[C@@]23CCC(=O)N2CCc2cc4c(cc2[C@@H]13)OCO4 | 118%
47 | CN1CCN(Cc2ccc(NC(=O)c3cncc(C#Cc4cnc5ccc(N[C@H]6CCOC6)nn45)c3)cc2C(F)(F)F)CC1 | -67.7% (active)
48 | CCOc1ccc(/C=N/NC(=O)Cn2nc(Cc3ccc([N+](=O)[O-])cc3)c3onc(C)c3c2=O)cc1 | 55.2%
49 | CN1CCN(c2ccc(C(=O)/C=C/c3ccc(OC(F)F)cc3)cc2)CC1 | 19.2%
50 | COc1ccc(C2N(c3ccc(Br)cc3)N=C(C(C)=O)N2[C@H]2[C@H](OC(C)=O)O[C@H](COC(C)=O)[C@@H](OC(C)=O)[C@@H]2OC(C)=O)cc1 (some centres undefined) | 91.2%
51 | CCOC(=O)C1=C(N)N(c2ccccc2)C2=C(C(=O)CC(C)(C)C2)C1c1ccc(Cl)cc1 (centres undefined) | 43.2%
52 | CCCn1c(=O)c2[nH]c(-c3ccc(OCc4nc5ccc(F)cc5[nH]4)cc3)nc2n(CCC)c1=O | 6.64% (active)
53 | Cc1ccc(/C(CSc2nnc(-c3c[nH]c4ccccc34)n2-c2ccccc2)=N/O)cc1 | -75.5% (active)
54 | CN1CCN(c2ccc(C(=O)/C=C/c3cc(C(F)(F)F)ccc3Cl)cc2)CC1 | -72.6% (active)
55 | COc1ccc(C(=O)Nc2sc3c(c2C#N)CCC(=O)C3)cc1C(F)(F)F | -58.3% (active)
56 | Cc1ccc(/C=C/C(=O)c2ccc(NC(=O)CSc3nnc(-c4c[nH]c5ccccc45)n3-c3ccccc3)cc2)cc1 | 95.7%

Row | Compound | growth
57 | COc1ccc(Nc2nc(N)n(Cc3cccc(Br)c3)n2)cc1 | -8.47% (active)
58 | O=C1CCC(N2Cc3cc(NC(=O)COc4ccccc4)ccc3C2=O)C(=O)N1 (centres undefined) | 4.38% (active)
59 | O=C(/C=C/Nc1ccccc1)c1ccc2c(c1)Nc1ccccc1S2 | 95.6%
60 | COc1cc2c(c(OC)c1OC)C(=O)CC(c1cccc(NC(=O)c3cccc(N)c3)c1)O2 (centres undefined) | 63.8%
61 | Cc1noc2c(Cc3ccc([N+](=O)[O-])cc3)nn(CC(=O)N/N=C/c3ccc(Br)cc3)c(=O)c12 | 94.3%
62 | COc1ccc(-c2nc(Nc3ccccc3S(N)(=O)=O)c3ccccc3n2)cc1 | 85.8%
63 | COc1cc(/C=C/C(=O)c2ccc(NC(=O)CSc3nnc(-c4c[nH]c5ccccc45)n3-c3ccccc3)cc2)cc(OC)c1OC | 54.9%
64 | O=C(CSc1nnc(-c2ccc3nc(-c4ccc(Cl)cc4)[nH]c3c2)o1)Nc1ccc(Br)cc1 | -69.8% (active)
65 | Cc1ccn2c(C(=O)c3ccccc3)cc(-c3cc(-c4ccc(N(C)C)cc4)c(C#N)c(N)n3)c2c1 | 58.1%
66 | O=C1c2ccccc2C(=O)c2c1c(C(=O)c1ccc(Cl)cc1)n1c2ccc2c3ccccc3ccc21 | 119%
67 | Cn1c(O)c(N=Nc2nc(-c3cc4ccccc4oc3=O)cs2)c2cc(Br)ccc21 | 59.6%
68 | Cn1cc(-c2cc(N)n3nc(-c4c[nH]c5ccc(Br)cc45)cc3n2)c2cccnc21 | -83.7% (active)
69 | COc1ccc2c3nc4cc(C)c(C)cc4nc3n(CCN(C)C)c2c1 | 39.4%
70 | O=C(CSc1nnc(-c2c[nH]c3ccccc23)n1-c1ccccc1)c1ccc(Br)cc1 | 65.2%
71 | OCc1[nH]nc2cc(Nc3ncc4ccc(Br)c(OC5CCC(O)CC5)c4n3)ccc12 (centres undefined) | -42.5% (active)
72 | Cc1cc(C)nc(NS(=O)(=O)c2ccc(N/C(N)=N/c3nccc(-c4ccccc4)n3)cc2)n1 | 83.7%
73 | N#Cc1c(NC(=O)c2ccc(C(O)(C(F)(F)F)C(F)(F)F)cc2)sc2c1CCC(=O)C2 | -64.4% (active)
74 | N#Cc1ccc(-c2nn(-c3ccc(C(=O)O)cc3)cc2CNc2cc(Cl)cc(C(F)(F)F)c2)cc1 | -22.5% (active)
